Assay results published in PubChem BioAssay AID2205 (University of Pittsburgh Molecular Library Screening Center, 2009).
Screen size: about 200,000 compounds; about 1,600 (0.8%) were called active.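 How the source made its calls: active means plate Z-score above 3 for both tubulin-high and condensed-nucleus cell shares, with cell loss under 80%, at 10 µM; inactive means the rest, inconclusive results apart.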 The full list was thinned out, with actives kept by preference.

Test: tubulin staining increase by stabilizing compounds – imaging, high-content imaging, primary screen (AID 2205);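 on % tubulin-high responders: anti alpha tubulin signal scored within the nucleus-defined area of each cell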;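 on toxicity: 0% = mean cell density of plate MIN control wells and 100% = no cells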
Settings: HeLa tubulin immunostaining HCS, 24 h, at 10 µM; % Hoechst-high responders: measured here: nuclear condensation Hoechst responders, stronger effect = higher value, share of cells brighter than vehicle mean+2SD; % tubulin-high responders: stronger effect = higher value, share of cells brighter than vehicle mean+2SD; toxicity: measured here: cytotoxicity by cell density

SMILES	% Hoechst-high responders	% tubulin-high responders	toxicity
CCN1CCN(C(=O)c2ccccc2N(C)S(=O)(=O)c2ccc(C)cc2)CC1	1.51%	2.85% (inactive)	4.04%
O=c1cc(-c2ccccc2)[nH]c2cc(F)ccc12	48.5%	14.7% (inactive)	37.5%
CCN1/C(=C/c2ccc3ccc(C)cc3[n+]2CC)Sc2ccccc21	2.38%	4.83% (inactive)	9.09%
CNC(=S)N/N=C/c1cn(Cc2ccc(C)cc2)c2ccccc12	11.2%	25.5% (active)	51.6%
Cc1ccc(CNC(=O)C2CC(c3ccccc3[N+](=O)[O-])=NO2)o1 (centres undefined)	2.18%	1.45% (inactive)	2.23%
CCN1/C(=C\c2ccc3ccccc3[n+]2CC)Sc2cc(C)ccc21	5.5%	8.18% (active)	19.1%
COc1ccc(OC)c(Nc2nc(-c3ccc(O)c(O)c3)cs2)c1	33.9%	34% (active)	37%
O=[N+]([O-])c1cccc(Nc2c3ccccc3nc3ccccc23)c1	32.2%	22% (active)	46.2%
Cc1nccn1CCCNC(=O)CC1C(=O)NCCN1Cc1ccc(Cl)c(F)c1 (centres undefined)	2.31%	2.68% (inactive)	1.05%
CC(C)(C)NC(=O)Cn1cnc2cc([N+](=O)[O-])ccc2c1=O	1.76%	5.69% (inactive)	5.93%
OCC1(CCOc2ccccc2)CCN(Cc2cn[nH]c2-c2ccccc2)CC1	2.29%	2.29% (inactive)	7.78%
Cc1[nH]n(-c2ccc(Cl)cc2)c(=O)c1/C=N/n1c(C)nc2ccccc2c1=O	2.61%	5.31% (inactive)	6.25%
COc1ccc2nc(Nc3nc4ccc(NC(C)=O)cc4s3)sc2c1	3.35%	5.83% (inactive)	4.23%
COc1ccc(Nc2nc(-c3ccccc3)cs2)cc1	2.53%	3.24% (inactive)	3.05%
CC(/C=N/NC(=O)c1cc(-c2ccc3ccccc3c2)n[nH]1)=C\c1ccco1	24.9%	18.2% (active)	26.2%
Cc1ccccc1C(=O)Nc1ccc(N2CCCCCC2)cc1	34.7%	13.1% (active)	28.4%
O=C(CN1CCN(Cc2ccc(F)cc2Cl)C1=O)NCc1cccs1	1.49%	1.68% (inactive)	2.53%
COc1ccc(Nc2cc(C)nc(-n3nc(C)cc3C)n2)cc1	25.7%	11.5% (inactive)	60.4%
Cc1cc(CNC(=O)c2cccc([N+](=O)[O-])c2)c2ccccc2n1	2.57%	3.83% (inactive)	1.18%
CC(=O)c1cc(-c2ccccc2)n(CC(=O)NC2CCCCC2)c1C	1.48%	1.98% (inactive)	2.82%
CCOC(=O)N/N=C/c1cn(Cc2ccccc2Cl)c2ccccc12	1.41%	1.99% (inactive)	3.67%
C/[N+]([O-])=C\c1ccc([N+](=O)[O-])o1	1.53%	1.72% (inactive)	3.24%
C=C(C)COc1ccc(-c2n[nH]c(C)c2-c2ccccc2)c(O)c1	2.28%	3.77% (inactive)	27.6%
CC(C)OCCCNC(=O)c1cc(Sc2ccc(F)cc2)nc2ccccc12	1.81%	1.25% (inactive)	6.52%
COc1ccc(-c2n[nH]c(C)c2-c2ccc(OC)c(OC)c2)c(O)c1	19%	42.8% (active)	76%
COc1ccccc1C1SCCN1C(=O)c1ccc([N+](=O)[O-])cc1 (centres undefined)	3.5%	3.9% (inactive)	3.11%

SMILES	% Hoechst-high responders	% tubulin-high responders	toxicity
N=C1C(c2nc3ccccc3s2)=C(O)CN1NC(=O)c1ccc([N+](=O)[O-])cc1	1.37%	9.65% (inactive)	4.7%
CCOc1ccc(C2C(C(=O)NC)=C(C)Nc3nc4ccccc4n32)cc1OC (centres undefined)	1.52%	3.35% (inactive)	7.37%
CCc1cc2cc(OC)ccc2nc1SCC(=O)Nc1cc(OC)c(OC)cc1C(=O)O	1.91%	2.13% (inactive)	7.82%
Cc1cc(C)n(-c2cc(Oc3ccccc3)ncn2)n1	0.881%	1.4% (inactive)	3.38%
O=c1[nH]c(N2CCN(Cc3ccc4c(c3)OCO4)CC2)nc2c1CCCC2	3.51%	5.89% (inactive)	3.65%
CC(C)(O)C#Cc1ncc(C(F)(F)F)cc1Cl	2.46%	3.98% (inactive)	7.29%
CC(C)(C)c1nc2ccccc2c(=O)n1N1C(=O)c2ccccc2C1=O	13.9%	28.9% (active)	37.9%
Cc1cc(-c2nnc(CCC(=O)NC(c3ccccc3)c3ccccc3)o2)no1	1.8%	2.51% (inactive)	7.53%
Cc1csc(CN(C)C(=O)CC2C(=O)NCCN2CC(C)(C)C)n1 (centres undefined)	2.16%	2.8% (inactive)	7.49%
COc1ccccc1Nc1nc(N)nc(CN(C)C2CCCCC2)n1	1.52%	3.4% (inactive)	5.42%
CC(=O)Nc1ccc(S(=O)(=O)NC2(C(F)(F)F)C(=O)NC(C)=C2C#N)cc1 (centres undefined)	0.651%	0.947% (inactive)	1.71%
CCn1cc(CN2CCCC(CNS(=O)(=O)Cc3ccccc3)C2)cn1 (centres undefined)	2.22%	3.89% (inactive)	8.22%
Cc1ccc(-c2cc(=O)c3ccc(F)cc3[nH]2)cc1	14.3%	22.4% (active)	28.4%
CCCCCCCC1(C)NC(=O)N(CC(=O)Nc2cc(C)on2)C1=O (centres undefined)	2.15%	3.92% (inactive)	9.17%
O=C(COC(=O)c1cc(S(=O)(=O)N2CCCCC2)ccc1Cl)NCc1ccco1	2.04%	2.32% (inactive)	4.83%
Cc1cc(-c2csc(N)n2)c(C)n1Cc1ccccc1	3.06%	0.459% (inactive)	7.95%
CC1CCc2c(sc3nc4n(c(=O)c23)CCS4)C1 (centres undefined)	1.5%	1.55% (inactive)	8.83%
COc1ccc([N+](=O)[O-])cc1NC(=O)CC1SC(=Nc2cccc(C)c2C)N(/N=C(\C)c2ccc(C)cc2)C1=O (centres undefined)	1.74%	1.39% (inactive)	6.54%
COc1ccc(-n2c(C)nn(CC3CC3)c2=O)cc1	1.41%	0.918% (inactive)	4.19%
O=C(N/N=C/c1ccc(OCC2COCCO2)cc1)c1ccc(Br)cc1 (centres undefined)	1.72%	2.47% (inactive)	8.95%
Cc1ccc(CNC(=O)CCNS(=O)(=O)c2ccc(Br)s2)cc1	2.82%	2.88% (inactive)	3.85%
CCOc1ccc(Br)cc1S(=O)(=O)Nc1ccc(C(=O)OC(C)C(=O)N(C)c2ccccc2)cc1 (centres undefined)	0.626%	6.66% (inactive)	0.658%
COc1ccc(NC(=O)CSc2nnc(-c3ccccc3F)n2C2CC2)cc1S(N)(=O)=O	2.54%	1.8% (inactive)	10.7%
CCCCNC(=O)CSc1nc2n[nH]c(C)c2c(=N)n1-c1cccc(Cl)c1C	2.38%	2% (inactive)	5.31%
O=C(COC(=O)Cn1cnc2ccccc2c1=O)NCc1ccccc1Cl	1.88%	6.58% (inactive)	5.1%
CCOC(=O)CC(NC(=O)C1c2ccccc2Oc2ccccc21)c1ccc(C)cc1 (centres undefined)	1.91%	1.78% (inactive)	3.3%

SMILES	% Hoechst-high responders	% tubulin-high responders	toxicity
CCOC(=O)c1[nH]c2c(c1C)C(=O)CC(c1ccc(N(C)C)cc1)C2 (centres undefined)	1.67%	6.74% (inactive)	9.96%
Cc1ccsc1C(=O)N/N=C/c1ccc([N+](=O)[O-])cc1	2.36%	3.58% (inactive)	0.132%
O=C(COC(=O)C1CCCCC1)Nc1ccc([N+](=O)[O-])cc1	1.85%	1.8% (inactive)	7.95%
CSc1nc2ccc(NC(=O)c3c(F)cccc3F)cc2s1	3.31%	2.54% (inactive)	0.69%
NC(=O)c1ccccc1N(Cc1ccccc1)S(=O)(=O)c1ccccc1	0.852%	1.16% (inactive)	4.6%
COc1ccccc1N1CC(O)=C(c2nc3ccccc3s2)C1=N	9.29%	17.8% (active)	14.3%
CCCCN1C(=O)CCC(C(=O)O)C1c1ccc(OC)cc1 (centres undefined)	2.91%	4.23% (inactive)	11.7%
CCc1ccccc1NC(=O)Cc1cn(C)c2ccccc12	1.88%	2.42% (inactive)	1.32%
Cc1ccc(Nc2nnc(SCc3ccccc3)s2)cc1	1.53%	1.84% (inactive)	10%
Cc1ccc(/C=N/NC(=O)c2sccc2OCc2ccc(F)cc2)cc1	18.4%	39.2% (active)	68.8%
COc1ccccc1NC1=NC(c2ccc(Cl)cc2)N=C(N)N1 (centres undefined)	46.7%	18% (active)	42.6%
Cc1cccc(C)c1NC(=O)CSc1ccc([N+](=O)[O-])cn1	2.4%	2.2% (inactive)	2.93%
COc1cc(/C=C(\C#N)c2nc3c(s2)CC(C)CC3)ccc1O (centres undefined)	2.11%	1.86% (inactive)	0.488%
Nc1nonc1-n1nnc(C(=O)N/N=C/c2cc(Br)ccc2O)c1CSC1=NCCS1	0.673%	9.12% (inactive)	24.4%
COc1cccc(CN(C)CC(=O)Nc2sc3c(c2C#N)CCC3)c1	1.26%	3.67% (inactive)	4.57%
COc1ccc(C(=O)n2nc(-c3ccc(C)cc3)nc2N)cc1OC	34.9%	48.4% (active)	31.5%
Cc1ccccc1NCC(=O)N/N=C\c1ccc([N+](=O)[O-])s1	2.71%	2.44% (inactive)	1.44%
CC(=O)c1ccc(S(=O)(=O)Nc2ccc(C(=O)NCC(c3ccccc3)N(C)C)cc2)cc1 (centres undefined)	1.41%	1.91% (inactive)	3.99%
CC(C)c1csc(CN2CCC(CO)(Cc3ccccc3)CC2)n1	1.55%	3.05% (inactive)	6.68%
COc1ccc(C2NC(=S)NC3=C2CCc2ccccc23)cc1OC (centres undefined)	3.43%	3.22% (inactive)	5.09%
CCOC(=O)CCCN1CC(O)=C(c2nc3ccccc3s2)C1=N	2.61%	4.95% (inactive)	2.95%
Cc1cccc(-c2ncc(CN3CCC(CO)(CCCc4ccccc4)CC3)cn2)c1	2.55%	2.1% (inactive)	2.96%
CC1=C(C(=O)Nc2ccccc2)C(c2ccco2)C(C#N)=C(SCC(N)=O)N1 (centres undefined)	1.48%	1.69% (inactive)	9.84%
O=c1oc(-c2ccco2)nc2sc3c(c12)CCCCC3	2.16%	1.31% (inactive)	7.63%
CCOC(=O)c1ccccc1NS(=O)(=O)c1ccc(OC)cc1	15.7%	39.6% (active)	61.3%
CCCCCCCC[n+]1cccc(C(=O)N2c3c(nc(N)[nH]c3=O)NC(C)C2C)c1 (centres undefined)	2.15%	1.56% (inactive)	7.45%
